In the library only some 17% were active in any assay of this set; here they are far more common.
HepG2 tox: HepG2 cytotoxicity, counter-screen for TGF-b inhibitors; HepG2 CAGA-GFP viability, ATP luminescence, 18 h; Potency, µM (titrated, usually from 46.1 µM), hits mostly cytotoxic; 0.76% of 410,000 active
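HepG2 CAGA-GFP cells (1000/well, DMEM with 1% FBS) received compound, then TGF-beta at 500 pg/mL final, and were incubated 18 hours at 37 degrees C. Viability was read by CellTiter-Glo luminescence. Media-only wells were set as complete cell-killing and DMSO as no toxicity.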
TGFb SMAD3 inh: blocks TGF-b signaling; HepG2 CAGA-GFP TGF-b/SMAD3 reporter, GFP fluorescence, 18 h; TGF-beta stimulated, 500 pg/mL final; Potency, µM (top dose mostly 46.1 µM), actives largely listed as inhibitors; 1.2% of 410,000 active; AID 588855; note: nearly all actives have a fitted effect of over 65% in size
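Using HEPG2 CAGA-GFP reporter cells at 1000 cells/well, we pinned test compounds, stimulated with recombinant TGF-beta (500 pg/mL final) and measured total well GFP after 18 h.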
HT1080 IDH1KD tx: HT-1080 IDH1 knockdown cell toxicity (counter line). HT-1080 IDH1 knockdown viability, ATP luminescence, 48 h. Potency, µM (top dose mostly 46.1 µM), actives largely listed as cytotoxic. 2% of 360,000 active
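Using the IDH1-knockdown HT-1080 line run in the same batch and compound series as the NT line, viability after 48 h at 37 °C was determined by CellTiter-Glo luminescence and expressed as % activity.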
HT1080NT lethal: kills 2HG-producing HT-1080-NT fibrosarcoma cells. 1.6% of 360,000 active. Potency, µM (highest dose often 46.1 µM), hits mostly cytotoxic. HT-1080-NT fibrosarcoma viability, CellTiter-Glo ATP luminescence, 48 h. AID 686970;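 note: NT is the 2HG producing partner of a matched IDH1 knockdown line; nearly all actives have a fitted effect of over 55% in size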
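Compounds were tested in concentration-response format on HT-1080-NT cells for 48 hours at 37 degrees C. Cell viability came from CellTiter-Glo luminescence; curves were classified by r2, response magnitude and activity.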
DT40 TDP1 no CPT: qHTS for Inhibitors of human tyrosyl-DNA phosphodiesterase 1 (TDP1): qHTS in cells in absence of CPT | DT40 Tdp1-/- hTDP1 cells, no CPT, ATP luminescence, 48 h | Potency, µM (doses to about 46.2 µM), actives largely listed as inhibitors | 15% of 420,000 active | AID 686978, 2013; note: nearly all actives have a fitted effect of over 55% in size
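Camptothecin absent (DMSO only). Human TDP1-complemented DT40 knockout cells, 400 cells/well, 37 °C for minimum 48 hr; ATP measured via CellTiter-Glo, 30 min dark incubation, luminescence.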
TDP1 cell CPT: DT40-hTDP1 cell growth loss with CPT. Potency, µM (titrated, usually from 46.2 µM), hits mostly inhibitors. 12% of 420,000 active. chicken DT40 Tdp1-/-;hTDP1 cells + 20 nM CPT, ATP luminescence, 48 h. AID 686979; note: nearly all actives have a fitted effect of over 55% in size
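Cell growth measured by CellTiter-Glo luminescence after a minimum 48 h, 37 C compound exposure with 20 nM CPT in Tdp1-knockout DT40 cells stably expressing hTDP1, seeded 400/well; qHTS titration format.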
Each line names hits and unclear results; the compound was inactive in the other large screens. Calls come from the whole dose curve; as a rule, active = well fitted curve in the direction sought with a large enough effect; inconclusive = small, poorly fitted or top-dose-only effect, or another doubt; inactive = no such curve, though single readings can be large; an effect the other way counts as inactive or inconclusive.

O=C1[C@@H](Oc2ccccc2)[C@@H](c2cccnc2)N1c1ccccc1	HT1080 IDH1KD tx 21µM, HT1080NT lethal inconclusive, DT40 TDP1 no CPT 18µM, TDP1 cell CPT 21µM
CCOc1cc(CNC2CCCC2)cc(Cl)c1OCc1ccccc1	HT1080 IDH1KD tx inconclusive, HT1080NT lethal 20.6µM, DT40 TDP1 no CPT inconclusive, TDP1 cell CPT inconclusive
COCCNC(=O)C1(C)CCCN(C(=O)c2ccc3c(c2)OCO3)C1 (configuration not stated)	HT1080NT lethal inconclusive
CC1(C)CCCC2(C)C(OCCO)=CC(=O)C=C12 (configuration not stated)	none
Cc1nc2cnc(N3CCN(C)CC3)nc2n(C)c1=O	none (no result: HepG2 tox, TGFb SMAD3 inh, HT1080 IDH1KD tx, HT1080NT lethal)
O=C1C=C(c2ccccc2)C(c2ccccc2)C1 (configuration not stated)	none
CN(C)c1cc[n+](CC(=O)Nc2ccc(Cl)cc2)cc1	HT1080 IDH1KD tx inconclusive, HT1080NT lethal 6.5µM, DT40 TDP1 no CPT 3.3µM, TDP1 cell CPT 6.5µM
COc1ccccc1NC(=S)N(Cc1cccs1)C1CCCC1	TGFb SMAD3 inh inconclusive, DT40 TDP1 no CPT 6.5µM, TDP1 cell CPT inconclusive
CCCOC1(C(F)(F)F)NC(=O)N(c2ccc(Cl)cc2)C1=O (configuration not stated)	none (no result: HT1080 IDH1KD tx, HT1080NT lethal, DT40 TDP1 no CPT, TDP1 cell CPT)
Cc1ccc(C)c(Nc2cc(C(=O)NC3CCCCC3)c3ccccc3n2)c1	none (no result: HT1080 IDH1KD tx, HT1080NT lethal)
COc1ccc(S(=O)(=O)NCCc2sc(-c3ccccc3)nc2C)cc1OC	none (no result: HT1080 IDH1KD tx, HT1080NT lethal, DT40 TDP1 no CPT, TDP1 cell CPT)
Cc1onc(-c2ccccc2)c1C(=O)N/N=C(\N)COc1ccc(Cl)cc1	HT1080 IDH1KD tx inconclusive, HT1080NT lethal inconclusive, DT40 TDP1 no CPT inconclusive, TDP1 cell CPT 16µM
CCCOC(c1ccccc1)(c1ccc(C(F)(F)F)cc1)C(Oc1nc(C)cc(C)n1)C(=O)O (configuration not stated)	TGFb SMAD3 inh inconclusive, HT1080 IDH1KD tx inconclusive, HT1080NT lethal inconclusive, DT40 TDP1 no CPT 20.6µM, TDP1 cell CPT 18.4µM
COc1ccc(CNc2nc(-c3cccnc3)nn2S(C)(=O)=O)cc1	none
COc1cccc(-c2cnc3c(NC(C)=O)cc(-c4ccc(C(=O)NC5CC5)cc4)cn23)c1	HT1080 IDH1KD tx 21µM, HT1080NT lethal 18µM, DT40 TDP1 no CPT 13µM, TDP1 cell CPT inconclusive
CCCN(CCC)C(=O)Cc1ccc(F)cc1	DT40 TDP1 no CPT inconclusive
CCN(Cc1ccc2c(c1)OCCO2)C(=O)CSc1nc(C)nc2sc(C)c(C)c12	TGFb SMAD3 inh inconclusive, DT40 TDP1 no CPT inconclusive, TDP1 cell CPT inconclusive
CCn1c(SCC(=O)Nc2c(C)cccc2C)nnc1-c1nonc1NC(C)=O	none (no result: HT1080 IDH1KD tx, HT1080NT lethal)
COCCCNc1oc(-c2ccccc2F)nc1C#N	TDP1 cell CPT inconclusive
COc1ccc(S(=O)(=O)NCCc2c(C)nn(C)c2Oc2ccccc2)cc1	TGFb SMAD3 inh inconclusive, DT40 TDP1 no CPT 23µM, TDP1 cell CPT inconclusive
CCOc1ccc(S(=O)(=O)c2ccc(C)cc2)c2c1no[n+]2[O-]	DT40 TDP1 no CPT 18µM, TDP1 cell CPT 15µM
O=C1C(=Cc2ccccc2O)SC(=S)N1CCCN1CCOCC1	DT40 TDP1 no CPT 9.2µM, TDP1 cell CPT inconclusive
O=C(CC(c1ccccc1)c1ccccc1O)NCc1ccccc1Cl (configuration not stated)	DT40 TDP1 no CPT 16µM, TDP1 cell CPT 23µM
S=c1[nH]cnc2scc(-c3ccc(Br)cc3)c12	HT1080 IDH1KD tx 13µM, HT1080NT lethal 21µM, DT40 TDP1 no CPT 5.8µM, TDP1 cell CPT inconclusive
CCn1c(CNC(C)=O)nnc1SCC(=O)c1ccc(Br)cc1	HepG2 tox 22µM, HT1080 IDH1KD tx inconclusive, HT1080NT lethal 13µM
CCc1nn(CC(=O)Nc2cccc(C(C)=O)c2)c(=O)c2cc3sccc3n12	DT40 TDP1 no CPT inconclusive, TDP1 cell CPT 18µM (no result: HT1080 IDH1KD tx, HT1080NT lethal)
Cc1ccc(-c2c[n+](CC(=O)Nc3ccc(C)cc3C)c3n2CCC3)cc1	DT40 TDP1 no CPT 15µM, TDP1 cell CPT inconclusive
Cn1c(=O)c2c(ncn2CC(=O)OCC(=O)Nc2ccc(F)cc2F)n(C)c1=O	none
COc1ccccc1N(C)S(=O)(=O)c1ccc(C(=O)NC2CCCCC2)cc1	DT40 TDP1 no CPT inconclusive, TDP1 cell CPT 15µM
Cc1sc2nc(C3CC3)nc(SCC(=O)NCc3ccco3)c2c1C	HT1080NT lethal inconclusive, DT40 TDP1 no CPT inconclusive, TDP1 cell CPT inconclusive
CC(=O)N1c2ccc(S(=O)(=O)N3CCCCC3)cc2CC1C (configuration not stated)	none
Cc1c(C(C)NC(=O)c2cc(COc3cccc4cnccc34)on2)cnn1C (configuration not stated)	DT40 TDP1 no CPT 13µM, TDP1 cell CPT 23.1µM
CC(=O)c1cccc(NC(=O)C2CCCN(S(=O)(=O)c3cccc4cccnc34)C2)c1 (configuration not stated)	DT40 TDP1 no CPT inconclusive, TDP1 cell CPT 21µM
COc1ccccc1CNC(=O)CCc1c(C)nc2cc(-c3ccccc3OC)nn2c1C	DT40 TDP1 no CPT inconclusive, TDP1 cell CPT inconclusive
CC(=O)Nc1cc([N+](=O)[O-])ccc1OCc1ccccc1	DT40 TDP1 no CPT inconclusive, TDP1 cell CPT inconclusive
CC(=O)c1cc(-c2ccccc2)n(CC(=O)NC2CCCC2)c1C	none
C=CCOc1ccc(C2c3c(oc4ccccc4c3=O)C(=O)N2CCCN2CCOCC2)cc1 (configuration not stated)	none
COc1ccccc1CC1S/C(=N/N=C/c2ccco2)NC1=O (configuration not stated)	DT40 TDP1 no CPT 6.51µM, TDP1 cell CPT inconclusive
Oc1ccc(C=NNC(=S)Nc2cccnc2)nc1	TGFb SMAD3 inh inconclusive, HT1080 IDH1KD tx inconclusive, HT1080NT lethal inconclusive, DT40 TDP1 no CPT 20.6µM, TDP1 cell CPT 16.4µM
Cc1sc2c(c1C)c(=O)n(-c1ccc(Cl)cc1)c(=O)n2Cc1cc(=O)n2ccccc2n1	none
Cc1cc(NS(=O)(=O)c2ccc(NC(=O)COc3c(C)cc(Br)cc3C)cc2)no1	HT1080 IDH1KD tx inconclusive, DT40 TDP1 no CPT 23µM, TDP1 cell CPT 21µM
COc1ccc(CN2CCN(c3cccc(C)c3C)CC2)cc1OC	none
CC(=O)N1c2ccc(S(=O)(=O)NCCC(=O)N3CCCC(C)C3)cc2CC1C (configuration not stated)	DT40 TDP1 no CPT inconclusive, TDP1 cell CPT 18.4µM
CCCS(=O)(=O)NC(=O)C1(C)CCCN(C(=O)c2c(F)cccc2F)C1 (configuration not stated)	none

From PubChem
